Results taken from PubChem BioAssay AID1159580 (chemical genetic matrix, 2015).
Several values for one entry are separate records, joined by “and”; a condition that tells them apart may be missing. Identical values can stand only once. The campaign covered roughly 5,500 compounds. About 2,000 (36%) were called active. Another 18% or so got no clear call; they are omitted. Rule as the data show it: active = normalized growth mostly below about 0.91 (no sharp cut-off); inconclusive = no clear call, values can overlap the other calls; inactive = mostly above about 0.92. The list shows a part of the results.

Experiment: chemical genetic growth profiling, strain panel (AID 1159580);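 also: tested at 20 µM; growth read once vehicle control cultures reached saturation at 30 °C; 1 = growth at the plate median or of vehicle wells; lower values mean less growth of the strain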
Conditions: S. cerevisiae deletion strains, growth OD

Measured: normalized growth

CC(=O)Oc1ccc(C(c2ccc(OC(C)=O)cc2)c2ccccn2)cc1
inactive: locus YAL021C, strain ccr4, active compounds read low 1.02 | locus YAL026C, strain drs2, active compounds read low 1.02 | locus YAL030W, strain snc1, active compounds read low 1.01 | locus YBL061C, strain skt5, active compounds read low 1.01 | locus YBR009C, strain hhf1, active compounds read low 1.04 | locus YBR021W, strain FUR4, active compounds read low 0.998 | locus YBR023C, strain chs3, active compounds read low 1.02 | locus YBR171W, strain sec66, active compounds read low 1.02 | locus YBR229C, strain ROT2, active compounds read low 0.969 | locus YBR231C, strain swc5, active compounds read low 0.997 | locus YBR279W, strain paf1, active compounds read low 1.01 | locus YCL011C, strain gbp2, active compounds read low 1.02 | locus YCL016C, strain dcc1, active compounds read low 1.02 | locus YCL029C, strain bik1, active compounds read low 0.988 | locus YCL069W, strain vba3, active compounds read low 1.01 | locus YCR088W, strain abp1, active compounds read low 1.02 | locus YDL005C, strain med2, active compounds read low 1.01 | locus YDL035C, strain GPR1, active compounds read low 1.03 | locus YDL040C, strain nat1, active compounds read low 1.01 | locus YDL074C, strain BRE1, active compounds read low 0.995 | locus YDL101C, strain DUN1, active compounds read low 0.974 | locus YDL185W, strain tfp1, active compounds read low 0.993 | locus YDL192W, strain arf1, active compounds read low 0.984 | locus YDR001C, strain nth1, active compounds read low 1.02 | locus YDR069C, strain doa4, active compounds read low 1.01 | locus YDR101C, strain arx1, active compounds read low 0.996 | locus YDR137W, strain rgp1, active compounds read low 1.02 | locus YDR150W, strain NUM1, active compounds read low 0.99 | locus YDR159W, strain sac3, active compounds read low 0.993 | locus YDR162C, strain NBP2, active compounds read low 1.03 | locus YDR195W, strain ref2 0.985 | locus YDR297W, strain sur2, active compounds read low 1.02 | locus YDR318W, strain mcm21, active compounds read low 0.994 | locus YDR334W, strain swr1, active compounds read low 1.02 | locus YDR335W, strain msn5, active compounds read low 1.02 | locus YDR388W, active compounds read low 0.987 | locus YDR392W, strain spt3, active compounds read low 1.03 | locus YDR502C, strain sam2, active compounds read low 0.999 | locus YEL003W, strain gim4, active compounds read low 1.02 | locus YEL037C, strain rad23, active compounds read low 1.02 | locus YEL061C, strain CIN8 (second series), active compounds read low 1.01 | locus YEL061C, strain CIN8, active compounds read low 0.99 | locus YER015W, strain faa2, active compounds read low 1.01 | locus YER016W, strain bim1, active compounds read low 1.03 | locus YER110C, active compounds read low 0.977 | locus YER111C, strain swi4, active compounds read low 1.01 | locus YER155C, strain BEM2 (second series), active compounds read low 1.03 | locus YER155C, strain BEM2, active compounds read low 0.983 | locus YER167W, strain BCK2, active compounds read low 1 | locus YFR010W, strain ubp6, active compounds read low 0.996 | locus YGL078C, strain dbp3, active compounds read low 0.991 | locus YGL086W, strain mad1, active compounds read low 0.982 | locus YGL167C, strain pmr1, active compounds read low 1.03 | locus YGL173C, strain kem1, active compounds read low 1.02 | locus YGL227W, strain vid30, active compounds read low 1.01 | locus YGL240W, strain doc1, active compounds read low 1 | locus YGL248W, strain PDE1, active compounds read low 0.966 | locus YGL253W, strain hxk2, active compounds read low 1.03 | locus YGR135W, strain pre9, active compounds read low 0.996 | locus YGR229C, strain SMI1, active compounds read low 1.01 | locus YGR252W, strain gcn5, active compounds read low 0.961 | locus YHR013C, strain ard1, active compounds read low 1.06 | locus YHR027C, strain rpn1, active compounds read low 1.02 | locus YHR030C, strain SLT2, active compounds read low 0.99 and 1.02 | locus YHR079C, strain IRE1 (second series), active compounds read low 0.993 | locus YHR079C, strain IRE1, active compounds read low 0.983 | locus YHR094C, strain hxt1, active compounds read low 0.989 | locus YHR129C, strain ARP1, active compounds read low 0.989 | locus YHR142W, strain chs7, active compounds read low 1.01 | locus YHR200W, strain rpn10, active compounds read low 0.984 | locus YIL066C, strain RNR3, active compounds read low 1.02 | locus YIL073C, strain SPO22, active compounds read low 1.01 | locus YIL125W, strain kgd1, active compounds read low 0.985 | locus YIR030C, strain dcg1, active compounds read low 0.999 | locus YJL092W, strain hpr5, active compounds read low 1.01 | locus YJL095W, strain BCK1 (second series), active compounds read low 1.03 | locus YJL095W, strain BCK1, active compounds read low 0.975 and 1 | locus YJL115W, strain asf1, active compounds read low 1.01 | locus YJL129C, strain trk1, active compounds read low 1.03 | locus YJL134W, strain LCB3, active compounds read low 0.987 | locus YJL154C, strain vps35, active compounds read low 1.01 | locus YJL164C, strain tpk1, active compounds read low 1.02 | locus YJL166W, strain qcr8, active compounds read low 1 | locus YJL168C, strain set2, active compounds read low 0.985 | locus YJL187C, strain SWE1 (second series), active compounds read low 0.967 | locus YJR043C, strain POL32, active compounds read low 1.02 | locus YJR066W, strain TOR1, active compounds read low 0.976
